Source: PubChem
This excerpt belongs to a sample that is enriched for hits.
HT1080 IDH1KD tx: HT-1080 IDH1 knockdown cell toxicity (counter line). HT-1080 IDH1 knockdown viability, ATP luminescence, 48 h. Potency, µM (series often up to 46.1 µM), without a hit: top-dose activity, negative = toxicity, usual class: cytotoxic. hit rate 2% among 360,000. AID 686971;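 note: potency is the fitted concentration of half-maximal effect; 0% = DMSO wells and -100% = cell-free medium wells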
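Cytotoxicity counter-line: IDH1KD HT-1080, 48 h, CellTiter-Glo. Curves classed by r2, magnitude and activity.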
HT1080-NT tox: kills 2HG-producing HT-1080-NT fibrosarcoma cells; HT-1080-NT fibrosarcoma viability, CellTiter-Glo ATP luminescence, 48 h; Potency, µM (doses to about 46.1 µM), inactives show at the highest dose activity, negative = less viability, hits mostly cytotoxic; hit rate 1.6% among 360,000;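 note: NT is the 2HG producing partner of a matched IDH1 knockdown line; potency is the fitted concentration of half-maximal effect; 0% = DMSO-treated cells and -100% = media-only wells without cells; nearly all actives have a fitted effect of over 55% in size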
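Fibrosarcoma NT cells, 750 per well in 5% FBS RPMI, were exposed to compound for 48 hours. Viability: CellTiter-Glo luminescence.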
TDP1 cell noCPT: qHTS for Inhibitors of human tyrosyl-DNA phosphodiesterase 1 (TDP1): qHTS in cells in absence of CPT; Potency, µM (top dose mostly 46.2 µM), for inactives: at the highest dose activity change, negative = growth inhibition, most hits filed as inhibitors; hit rate 15% among 420,000; DT40 Tdp1-/- hTDP1 cells, no CPT, ATP luminescence, 48 h; note: potency is the fitted concentration of half-maximal effect; nearly all actives have a fitted effect of over 55% in size
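Readout: luminescence from CellTiter-Glo after 30 min in the dark at RT. Cells: DT40 Tdp1-/- with stable hTDP1, 400/well. Exposure: compounds alone, ≥48 hr, 37 °C.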
DT40 TDP1 CPT: DT40-hTDP1 cell growth loss with CPT. chicken DT40 Tdp1-/-;hTDP1 cells + 20 nM CPT, ATP luminescence, 48 h. Potency, µM (top dose mostly 46.2 µM), without a hit: top-dose activity change, negative = growth inhibition, hits mostly inhibitors. hit rate 12% among 420,000. AID 686979; note: potency is the fitted concentration of half-maximal effect; nearly all actives have a fitted effect of over 55% in size
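Cell growth measured by CellTiter-Glo luminescence after a minimum 48 h, 37 C compound exposure with 20 nM CPT in Tdp1-knockout DT40 cells stably expressing hTDP1, seeded 400/well; qHTS titration format.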
ALOX12 inh: ALOX12 (human) lipoxygenase inhibition; purified 12hLO, xylenol orange hydroperoxide absorbance; Potency, µM (doses to about 108 µM), for inactives: top-dose activity change, negative = inhibition, hits mostly inhibitors; hit rate 1.1% among 580,000; AID 1671190; note: potency is the fitted concentration of half-maximal effect
Target sequence (P18054 whole entry, looked up): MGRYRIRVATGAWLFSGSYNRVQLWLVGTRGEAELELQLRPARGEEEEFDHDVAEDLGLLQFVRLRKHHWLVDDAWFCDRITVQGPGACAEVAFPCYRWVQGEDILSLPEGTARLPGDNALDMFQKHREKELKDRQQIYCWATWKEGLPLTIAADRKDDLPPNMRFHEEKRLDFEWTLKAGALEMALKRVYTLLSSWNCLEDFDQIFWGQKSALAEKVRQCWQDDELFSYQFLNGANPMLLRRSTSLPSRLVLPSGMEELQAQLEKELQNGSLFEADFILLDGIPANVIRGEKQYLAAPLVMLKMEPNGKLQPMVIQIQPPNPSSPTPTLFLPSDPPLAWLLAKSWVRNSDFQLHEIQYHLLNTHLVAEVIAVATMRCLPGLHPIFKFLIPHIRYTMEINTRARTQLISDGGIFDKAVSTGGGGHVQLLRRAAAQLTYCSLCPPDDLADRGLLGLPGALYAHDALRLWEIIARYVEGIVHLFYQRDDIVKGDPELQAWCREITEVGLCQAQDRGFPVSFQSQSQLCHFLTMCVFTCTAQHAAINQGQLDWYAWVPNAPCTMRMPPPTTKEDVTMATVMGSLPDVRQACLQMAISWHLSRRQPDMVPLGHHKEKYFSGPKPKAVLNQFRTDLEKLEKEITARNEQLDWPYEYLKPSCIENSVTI
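Hydroperoxide product was detected by ferrous iron/xylenol orange as the 573 to 405 nm absorbance ratio. Arachidonic acid at 40 uM (final) was turned over for 30 min at room temperature by 150 nM human 12hLO, pH 7.0 Hepes buffer, after 15 min compound preincubation.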
IL1B secr inh: inhibitors of inflammasome signaling (IL-1 beta secretion). activity change, % at 57.5 µM. hit rate 4.7% among 360,000. THP-1 LPS/ATP IL-1B secretion, AlphaLISA, 16 h; hits give low values. AID 743279; in the data active = activity change below about -50%; inconclusive = mostly about -30% to -49%
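THP-1 cells pretreated 1 hr with compounds (up to 57.5 uM final), then stimulated with LPS (250 ng/mL final) plus ATP (1.25 mM final); secreted IL-1B measured by AlphaLISA after 16 hr, decreased signal indicating inhibition.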
* hit, by the source's call; ? = inconclusive; . = no result shown; ! = repeats disagree; [ ] = remark or other dose. Unless noted, calls come from the whole dose curve; as a rule, active = well fitted curve in the direction sought with a large enough effect; inconclusive = small, poorly fitted or top-dose-only effect, or another doubt; inactive = no such curve, though single readings can be large; an effect the other way counts as inactive or inconclusive. Unless noted, % is set by controls: 0 for no effect and ±100 for the full control effect.

SMILES	HT1080 IDH1KD tx	HT1080-NT tox	TDP1 cell noCPT	DT40 TDP1 CPT	ALOX12 inh	IL1B secr inh
Cc1ccc(C)c([S+](=O)([O-])c2nnn3c2nc(N2CCC(F)CC2)c2ccccc23)c1	.	.	.	.	-1%[6.33 µM]	.
COc1ccc(C(=O)NC(C)CCc2ccccc2)cc1 (configuration not stated)	14%	10%	-10%	-6%	23%	-1
C(=C\c1cccs1)/c1ccc2ccccc2n1	.	.	.	.	5%	.
O=C(c1cc(C2CC2)nn1-c1ccccc1)N1CCN(Cc2ccc(Cl)cc2)CC1	-6%	-28%	12µM*	18µM*	-18%	-17
CCN(CC)CCCNC(=O)c1csc(Nc2ccc(C)cc2)n1	.	.	.	.	-13%	.
COc1cccc(C2CC(=O)Nc3cc4c(cc32)OCO4)c1OC(C)C (configuration not stated)	.	.	?	21µM*	-13%	.
Cc1ccc(NC(=O)C2CCCN2S(=O)(=O)c2ccc3c(c2)CCCC(=O)N3)cc1C (configuration not stated)	.	.	21µM*	?	-7%	.
COC1=CC(=O)C(O)=C/C1=C\C=C\c1ccccc1	.	.	4.6µM*	2.6µM*	.	.
Cc1ccc(NC(=O)/C(C#N)=C\c2ccc(-c3ccc(Cl)cc3)o2)c(C)c1	.	.	-97%	12µM*	1%	.
c1csc(-c2nc3c4ccccc4c4ccccc4c3[nH]2)c1	?	-25%	?	21µM*	?	-5
O=C(Nc1ccccc1)c1cccc(N2C(=O)C3C4C=CC(C4)C3C2=O)c1 (configuration not stated)	0%	0%	-29%	-22%	4%	19
O=C(NCc1ccco1)c1scc2c1OCCO2	2%	3%	-20%	-12%	18%	2
Clc1ccc(CN2CCSCC2)c(Cl)c1	14%	2%	-17%	0%	?	10
O=C(Nc1cccc(F)c1)N1CCC2(CC1)CC(OCC1CC1)CCO2 (configuration not stated)	.	.	.	.	-2%	.
O=C(Nc1ccc2ccccc2c1)C(c1ccccc1)n1c(=O)c(-c2cc3ccccc3[nH]2)nc2ccccc21 (configuration not stated)	-19%	-28%	16µM*	?	?	67
c1ccc(-c2noc(-c3cncnc3N3CCN(C4CCCCC4)CC3)n2)cc1	.	.	.	.	30%	.
CCOC(=O)c1sc(Nc2nc(C)cc(OC)n2)nc1C	6%	16%	13µM*	?	1%	72
CCCn1c2ccccc2c2cnn(CC(=O)NCCN(CC)CC)c(=O)c21	?	?	?	-20%	0%	-91*
CC(C)c1nnc(NC(=O)c2nc(S(=O)(=O)Cc3ccc(F)cc3)ncc2Cl)s1	23µM*	26µM*	4.1µM*	4.6µM*	-3%	-105*
COc1cc(S(=O)(=O)NC(c2ccc(F)cc2)c2cccs2)ccc1NC(C)=O (configuration not stated)	.	.	.	.	1%	.
COc1cc(C(=O)Nc2ccc(Cl)c(-c3nc4ncccc4o3)c2)cc(OC)c1OC	.	.	16µM*	21µM*	3%	.
Cc1c(NC(=O)c2ccc([N+](=O)[O-])o2)cccc1-c1nc2ncccc2o1	?	9.2µM*	?	18µM*	-1%	-103*
O=C(CC1C[C@H](C(=O)N2CCCCC2)[C@@]2(CCc3ccccc3)c3[nH]c4ccccc4c3CCN2C1=O)NCCc1ccccn1 (some centres not stated)	7%	9%	16µM*	23µM*	5%	?
COc1cccc(C(=O)NCCSc2c(-c3ccc(F)cc3)[nH]c3ccccc23)c1OC	.	.	13µM*	16µM*	-14%	.
COCCn1nnnc1C(c1cccs1)N1CCN(c2nc3ccccc3s2)CC1 (configuration not stated)	-18%	-1%	23µM*	?	7%[57.4 µM]	-17
SMILES	HT1080 IDH1KD tx	HT1080-NT tox	TDP1 cell noCPT	DT40 TDP1 CPT	ALOX12 inh	IL1B secr inh
COc1ccc(N2CCN(CCNC(=O)C3CCN(S(=O)(=O)c4cccs4)CC3)CC2)cc1	-1%	8%	?	?	0%	9
COc1cc(/C=C2/C(=O)NN(c3ccc(F)cc3)C2=O)cc(Cl)c1O	-22%	?	?	-22%	?	37
COc1cc(OC)c(NC(=O)C(C)n2nc(-c3ccc(C)c(C)c3)ccc2=O)cc1Cl (configuration not stated)	.	.	13µM*	15µM*	-23%	.
N#Cc1c(N)n(C2OC(CO)C(O)C2O)c2ncnc(N)c12 (configuration not stated)	0.52µM*	1.3µM*	0.021µM*	0.016µM*	-7%	-102*
CC(C)(C)c1ccc(/C=C2/SC(N3CCCC3)=NC2=O)cc1	18µM*	16µM*	?	-27%	?	.
COC(=O)c1ccc(OC(=O)/C=C/c2ccc(Br)o2)cc1	.	.	.	.	11µM*	.
O=C(NCC(O)c1ccccc1C(F)(F)F)c1cccnc1 (configuration not stated)	.	.	.	.	16%	.
COc1ccc(C2SCCN2C(=S)Nc2cccc(Cl)c2)cc1 (configuration not stated)	-6%	-16%	16µM*	?	-27%	-26
COc1ccc(OC)c(N2Cc3cc(C)c(C)cc3C2)c1	3%	-7%	26µM*	?	?	-1
COc1ccc(-c2cc(CNc3nc(NCc4ccccc4OC)nc4ccsc34)on2)cc1	15µM*	18µM*	26µM*	16µM*	-11%	0
O=C(c1csnn1)N1CCC2(CC1)CN(c1cccc(-c3ccccc3)c1)C2	.	.	21µM*	23µM*	2%[57.4 µM]	.
O=C(Cn1c2ccccc2c2nc3n(c(=O)c21)CCCS3)Nc1ccccc1	?	?	?	13µM*	-14%	?
Cc1ccc(-c2noc(-c3nc(C(C)C)no3)n2)cc1	.	.	.	.	40%	.
CC(=O)c1ccc(S(=O)(=O)N2CCn3cccc3C2c2ccc(C)cc2)cc1 (configuration not stated)	.	.	?	21µM*	-26%	.
